Reference: the supplement of paper PMC10849652
About 7,900 targets were measured; listed, in parts, are those with a hit and a random draw of the rest. About 0.6% of all pairs of compound and target were hits.

What was measured:
Assay in all cases: log2 fold change, soluble protein after heating vs DMSO (PISA); higher = thermal stabilisation; K562 cells, 10 uM, 30 min; active = over 0.2 and 3.5 SD of the protein, either way, in both replicates (recomputed)
erlotinib = compound: C#Cc1cccc(Nc2ncnc3cc(OCCOC)c(OCCOC)cc23)c1 [erlotinib]
How it was run: (§1)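 Values are thermal stability changes relative to control samples and are taken from duplicates. They are stated as log2 fold changes. Before quantification by TMTpro 16plex LC-MS/MS with equalised channel sums, K562 cells at 2×10^6 cells/mL were treated with 10 μM compound for 30 min, heated in aliquots for 3 min across 48°C-58°C, pooled, extracted in PBS with 0.5% NP-40 at 4°C, and centrifuged at 21,000xg for 90 min to give the soluble supernatant.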

[1] = compound: C/C(=N\NC(=O)C1=CC(=CC=C1)S(=O)(=O)N2CCOCC2)/C3=C(C=CC(=C3)Cl)O
How it was run: as §1

[2] = compound: C1=CC(=C(C=C1Cl)C2=NC3=NC=CN=C3C(=N2)NC4=CC=NC=C4)F
How it was run: as §1

[3] = compound: C1=CC(=CC=C1C2=NC3=C(N2)C=C(C=C3)C(=O)N)OC4=CC=C(C=C4)Cl
How it was run: as §1

[4] = compound: C1=CC2=C(C=CC(=C2)/C=C\3/C(=O)NC(=NCC4=CC=CS4)S3)N=C1
How it was run: as §1

[5] = compound: C1=CC2=NC=CN=C2C=C1/C=C/3\C(=O)NC(=O)S3
How it was run: as §1

[6] = compound: C1=CC=C(C=C1)C2=NC(=C(N2)C3=CC=NC=C3)C4=CC(=C(C=C4)Cl)O
How it was run: as §1

[7] = compound: C1=CC=C2C(=C1)C3=NNC4=CC=CC(=C43)C2=O
How it was run: as §1

[8] = compound: C1CCN(C1)C(=O)NC2=CC=CC(=C2)NC3=NC=C(C(=N3)NCCC4=CN=CN4)Br
How it was run: as §1

[9] = compound: C1CN(CCC1(CC2=CC=C(C=C2)Cl)N)C3=NC=NC4=C3C=CN4
How it was run: as §1

Measured: log2 fold change

EBNA1BP2 (UniProt Q99848)
UniProt Q99848, sequence (Q99848 whole entry, looked up): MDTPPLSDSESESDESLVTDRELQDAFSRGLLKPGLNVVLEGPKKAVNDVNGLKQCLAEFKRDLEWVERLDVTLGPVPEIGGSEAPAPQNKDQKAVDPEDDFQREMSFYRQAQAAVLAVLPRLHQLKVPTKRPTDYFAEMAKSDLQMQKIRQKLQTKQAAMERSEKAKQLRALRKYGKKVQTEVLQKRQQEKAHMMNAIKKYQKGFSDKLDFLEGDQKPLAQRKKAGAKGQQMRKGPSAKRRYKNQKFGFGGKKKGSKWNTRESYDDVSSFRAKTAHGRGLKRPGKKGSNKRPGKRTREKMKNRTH
inactive: erlotinib -0.041 | [1] -0.149 | [2] -0.466 | [3] 0.034 | [4] 0.042 | [5] 0.052 | [6] -0.047 | [7] -0.134 | [8] 0.048 | [9] -0.414

EOGT (UniProt Q5NDL2)
UniProt Q5NDL2, sequence (Q5NDL2 whole entry, looked up): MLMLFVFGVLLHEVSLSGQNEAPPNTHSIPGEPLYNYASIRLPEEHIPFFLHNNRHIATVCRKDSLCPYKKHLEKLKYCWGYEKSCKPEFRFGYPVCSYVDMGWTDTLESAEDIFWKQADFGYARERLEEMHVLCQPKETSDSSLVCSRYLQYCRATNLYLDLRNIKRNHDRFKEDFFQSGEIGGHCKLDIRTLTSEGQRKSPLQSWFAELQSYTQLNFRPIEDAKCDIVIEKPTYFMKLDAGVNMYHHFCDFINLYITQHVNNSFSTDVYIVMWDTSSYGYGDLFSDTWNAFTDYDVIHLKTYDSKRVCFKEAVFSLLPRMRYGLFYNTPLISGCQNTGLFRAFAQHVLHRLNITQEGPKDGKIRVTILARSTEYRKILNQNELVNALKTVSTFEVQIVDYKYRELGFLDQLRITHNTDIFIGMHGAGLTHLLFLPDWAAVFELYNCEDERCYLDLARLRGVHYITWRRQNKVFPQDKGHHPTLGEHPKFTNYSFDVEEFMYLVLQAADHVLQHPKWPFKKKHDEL
inactive: erlotinib -0.058 | [1] -0.018 | [2] -0.032 | [3] 0.002 | [4] -0.026 | [5] -0.016 | [6] -0.032 | [7] 0.032 | [8] 0.004 | [9] 0.04

FADS1, A0A0A0MR51
inactive: erlotinib 0.016 | [1] -0.11 | [2] -0.049 | [3] -0.134 | [4] 0.09 | [5] 0.05 | [7] -0.008 | [8] -0.006 | [9] 0.002
active: [6] 0.231

DNAJB1 (UniProt P25685)
UniProt P25685, sequence (P25685 whole entry, looked up): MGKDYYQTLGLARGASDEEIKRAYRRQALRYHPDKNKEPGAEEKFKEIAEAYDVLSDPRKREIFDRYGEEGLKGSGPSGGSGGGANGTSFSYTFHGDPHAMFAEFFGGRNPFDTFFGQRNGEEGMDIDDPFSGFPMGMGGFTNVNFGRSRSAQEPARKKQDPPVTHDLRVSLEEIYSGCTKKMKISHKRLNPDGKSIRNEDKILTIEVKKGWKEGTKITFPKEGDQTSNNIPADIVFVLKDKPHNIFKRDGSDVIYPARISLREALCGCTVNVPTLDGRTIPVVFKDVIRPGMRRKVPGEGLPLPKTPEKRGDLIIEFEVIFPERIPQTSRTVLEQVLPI
inactive: erlotinib 0.005 | [1] 0.017 | [2] 0.012 | [3] 0.008 | [4] 0.024 | [5] 0.053 | [6] 0.024 | [7] -0.025 | [8] -0.019 | [9] 0.009

FAM3A (UniProt P98173)
inactive: erlotinib -0.064 | [1] 0.118 | [2] -0.067 | [3] 0.029 | [4] 0.059 | [5] 0.082 | [6] 0.083 | [7] -0.05 | [8] -0.044 | [9] 0.059

DBNL isoform 3 (UniProt Q9UJU6)
UniProt Q9UJU6, sequence (Q9UJU6 whole entry, looked up): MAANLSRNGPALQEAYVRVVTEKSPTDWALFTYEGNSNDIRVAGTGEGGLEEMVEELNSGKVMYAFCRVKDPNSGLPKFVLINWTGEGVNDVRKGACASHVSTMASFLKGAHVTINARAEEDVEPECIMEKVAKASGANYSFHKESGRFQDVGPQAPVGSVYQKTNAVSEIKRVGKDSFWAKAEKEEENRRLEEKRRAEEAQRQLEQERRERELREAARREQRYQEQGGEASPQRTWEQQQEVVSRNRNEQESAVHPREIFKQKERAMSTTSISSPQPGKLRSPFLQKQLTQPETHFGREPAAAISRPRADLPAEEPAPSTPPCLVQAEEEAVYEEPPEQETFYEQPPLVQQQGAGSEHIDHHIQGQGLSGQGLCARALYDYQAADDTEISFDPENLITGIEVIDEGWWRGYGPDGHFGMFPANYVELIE
inactive: erlotinib 0.06 | [1] 0.024 | [2] 0.034 | [3] -0.063 | [4] -0.012 | [5] 0.146 | [6] -0.008 | [7] -0.004 | [8] -0.084 | [9] -0.066

EDEM2 (UniProt Q9BV94)
inactive: erlotinib -0.025 | [1] 0.023 | [2] -0.009 | [3] 0.09 | [4] 0.132 | [5] -0.318 | [6] 0.012 | [7] 0.081 | [8] -0.018 | [9] 0.05

DTWD1 (UniProt Q8N5C7)
UniProt Q8N5C7, sequence (Q8N5C7 whole entry, looked up): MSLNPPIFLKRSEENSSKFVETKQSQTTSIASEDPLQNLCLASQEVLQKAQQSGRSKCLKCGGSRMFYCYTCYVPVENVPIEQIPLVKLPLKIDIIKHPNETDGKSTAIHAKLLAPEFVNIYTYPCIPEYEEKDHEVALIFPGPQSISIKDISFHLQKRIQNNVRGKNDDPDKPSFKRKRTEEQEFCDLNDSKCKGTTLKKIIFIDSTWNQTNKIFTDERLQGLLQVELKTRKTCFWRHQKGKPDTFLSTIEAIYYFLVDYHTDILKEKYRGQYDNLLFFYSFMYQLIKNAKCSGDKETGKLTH
inactive: erlotinib 0.072 | [1] 0.007 | [2] 0.002 | [3] -0.122 | [4] 0.018 | [5] 0.017 | [6] -0.039 | [7] 0.023 | [8] 0.016 | [9] 0.044

EEF1D isoform 2 (UniProt P29692)
UniProt P29692, sequence (P29692 whole entry, looked up): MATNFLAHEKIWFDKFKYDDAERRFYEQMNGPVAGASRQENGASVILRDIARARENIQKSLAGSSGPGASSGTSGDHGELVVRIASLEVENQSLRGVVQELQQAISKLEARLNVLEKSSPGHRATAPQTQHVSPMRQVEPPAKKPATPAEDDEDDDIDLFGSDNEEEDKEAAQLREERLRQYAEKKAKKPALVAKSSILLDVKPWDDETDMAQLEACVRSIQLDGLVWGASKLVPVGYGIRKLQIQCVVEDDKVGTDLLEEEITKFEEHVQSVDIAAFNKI
inactive: erlotinib 0 | [1] 0.031 | [2] 0.016 | [3] -0.028 | [4] 0.025 | [5] 0.02 | [6] -0.03 | [7] 0.021 | [8] 0.048 | [9] -0.055

DCAF6 isoform 3 (UniProt Q58WW2)
UniProt Q58WW2, sequence (Q58WW2 whole entry, looked up): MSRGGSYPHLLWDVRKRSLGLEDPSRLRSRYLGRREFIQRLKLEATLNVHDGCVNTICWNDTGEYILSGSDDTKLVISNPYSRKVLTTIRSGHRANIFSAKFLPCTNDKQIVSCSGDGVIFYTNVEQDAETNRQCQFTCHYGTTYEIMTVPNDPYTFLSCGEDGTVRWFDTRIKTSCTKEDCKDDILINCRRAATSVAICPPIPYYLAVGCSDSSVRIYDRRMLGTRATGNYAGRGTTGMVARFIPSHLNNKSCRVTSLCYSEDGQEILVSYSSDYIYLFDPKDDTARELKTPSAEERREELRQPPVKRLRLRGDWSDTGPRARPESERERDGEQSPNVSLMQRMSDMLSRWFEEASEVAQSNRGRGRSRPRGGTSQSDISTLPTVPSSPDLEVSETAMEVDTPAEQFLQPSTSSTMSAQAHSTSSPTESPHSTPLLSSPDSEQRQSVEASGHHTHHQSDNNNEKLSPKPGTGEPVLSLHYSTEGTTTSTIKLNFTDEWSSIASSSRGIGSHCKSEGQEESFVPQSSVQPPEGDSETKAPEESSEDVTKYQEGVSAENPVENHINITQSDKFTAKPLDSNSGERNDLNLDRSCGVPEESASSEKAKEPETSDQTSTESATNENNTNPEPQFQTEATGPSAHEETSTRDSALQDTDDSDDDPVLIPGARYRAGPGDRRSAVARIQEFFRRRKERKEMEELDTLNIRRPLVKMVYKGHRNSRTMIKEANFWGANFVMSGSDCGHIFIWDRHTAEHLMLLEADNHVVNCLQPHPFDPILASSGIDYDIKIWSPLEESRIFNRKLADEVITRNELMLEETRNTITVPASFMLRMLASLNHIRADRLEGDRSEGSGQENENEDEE
inactive: erlotinib 0.035 | [1] 0 | [2] 0.035 | [3] 0.014 | [4] 0.007 | [5] 0.045 | [6] 0.008 | [7] -0.036 | [8] 0.042 | [9] 0.055

CTSC (UniProt P53634)
UniProt P53634, sequence (P53634 whole entry, looked up): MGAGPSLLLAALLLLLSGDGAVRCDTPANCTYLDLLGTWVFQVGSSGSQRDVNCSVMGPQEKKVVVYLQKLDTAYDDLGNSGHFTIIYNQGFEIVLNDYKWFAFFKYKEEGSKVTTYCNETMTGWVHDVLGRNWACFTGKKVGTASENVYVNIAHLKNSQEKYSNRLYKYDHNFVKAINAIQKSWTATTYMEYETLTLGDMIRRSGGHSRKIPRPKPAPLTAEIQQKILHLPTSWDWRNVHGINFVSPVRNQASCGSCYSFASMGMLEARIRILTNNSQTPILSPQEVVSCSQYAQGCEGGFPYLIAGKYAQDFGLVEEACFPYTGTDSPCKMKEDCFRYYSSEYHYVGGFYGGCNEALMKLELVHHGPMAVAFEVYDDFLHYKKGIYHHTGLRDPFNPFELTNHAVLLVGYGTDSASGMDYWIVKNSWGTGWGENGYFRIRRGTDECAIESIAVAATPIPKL
inactive: erlotinib -0.002 | [1] 0.016 | [2] 0.022 | [3] -0.031 | [4] 0.014 | [5] 0.004 | [6] 0.028 | [7] 0.009 | [8] -0.02 | [9] 0.138

DMXL1 (UniProt Q9Y485)
inactive: erlotinib 0.059 | [1] 0.071 | [2] -0.006 | [3] 0.006 | [4] 0.068 | [5] -0.001 | [6] 0.024 | [7] -0.02 | [8] 0.019 | [9] 0.034

DPH5 isoform 5 (UniProt Q9H2P9)
UniProt Q9H2P9, sequence (Q9H2P9 whole entry, looked up): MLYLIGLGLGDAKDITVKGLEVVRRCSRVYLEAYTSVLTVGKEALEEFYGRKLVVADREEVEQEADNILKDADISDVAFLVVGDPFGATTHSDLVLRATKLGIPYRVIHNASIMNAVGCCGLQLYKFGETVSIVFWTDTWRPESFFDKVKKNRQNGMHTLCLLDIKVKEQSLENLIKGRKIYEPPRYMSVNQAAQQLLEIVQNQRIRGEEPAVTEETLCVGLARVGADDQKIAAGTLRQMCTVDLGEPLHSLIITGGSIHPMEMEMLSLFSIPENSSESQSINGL
inactive: erlotinib 0 | [1] 0.054 | [2] 0.093 | [3] 0.037 | [4] 0.022 | [5] 0.03 | [6] 0.041 | [7] 0.005 | [8] 0.004 | [9] 0.052

CTSH (UniProt P09668)
UniProt P09668, sequence (P09668 whole entry, looked up): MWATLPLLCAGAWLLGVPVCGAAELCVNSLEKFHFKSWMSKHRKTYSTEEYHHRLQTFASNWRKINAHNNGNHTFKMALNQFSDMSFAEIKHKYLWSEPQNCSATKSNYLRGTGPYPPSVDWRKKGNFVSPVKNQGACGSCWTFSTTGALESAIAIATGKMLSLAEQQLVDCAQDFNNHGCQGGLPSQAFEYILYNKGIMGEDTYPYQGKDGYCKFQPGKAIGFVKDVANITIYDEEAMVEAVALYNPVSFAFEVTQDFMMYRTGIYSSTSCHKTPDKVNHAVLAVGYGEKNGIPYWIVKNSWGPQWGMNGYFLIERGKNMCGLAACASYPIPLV
inactive: erlotinib 0.015 | [1] -0.054 | [2] 0.052 | [3] 0 | [4] -0.062 | [5] 0.048 | [6] 0.022 | [7] -0.011 | [8] 0.047 | [9] 0.057

DDX4 (UniProt Q9NQI0)
UniProt Q9NQI0, sequence (Q9NQI0 whole entry, looked up): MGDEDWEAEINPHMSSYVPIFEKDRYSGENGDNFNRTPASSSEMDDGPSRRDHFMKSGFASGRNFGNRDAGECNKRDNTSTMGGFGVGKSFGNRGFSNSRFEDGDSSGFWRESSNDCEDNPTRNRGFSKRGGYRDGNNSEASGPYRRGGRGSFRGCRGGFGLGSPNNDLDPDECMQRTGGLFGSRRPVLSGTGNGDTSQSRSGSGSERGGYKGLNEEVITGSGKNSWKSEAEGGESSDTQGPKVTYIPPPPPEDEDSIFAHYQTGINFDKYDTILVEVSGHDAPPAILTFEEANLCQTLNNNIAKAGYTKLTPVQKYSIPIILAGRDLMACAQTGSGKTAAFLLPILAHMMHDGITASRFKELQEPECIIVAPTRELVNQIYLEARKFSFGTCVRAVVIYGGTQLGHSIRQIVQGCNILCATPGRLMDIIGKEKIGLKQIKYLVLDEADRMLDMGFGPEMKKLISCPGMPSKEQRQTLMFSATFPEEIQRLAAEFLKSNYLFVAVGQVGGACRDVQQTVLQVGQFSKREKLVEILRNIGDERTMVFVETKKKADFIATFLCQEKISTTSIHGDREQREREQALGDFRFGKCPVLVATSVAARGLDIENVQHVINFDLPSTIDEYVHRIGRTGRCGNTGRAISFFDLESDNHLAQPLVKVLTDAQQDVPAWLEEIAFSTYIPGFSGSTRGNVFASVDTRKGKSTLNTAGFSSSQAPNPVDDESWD
inactive: erlotinib 0.576 | [1] -0.071 | [2] -0.23 | [3] -0.056 | [4] 0.006 | [5] 0 | [6] -0.305 | [7] 0.006 | [8] 0.053 | [9] -0.273
